# Screening data from PubChem BioAssay.
# APEX1 inh: blocks human APE1 abasic DNA cleavage; Potency, µM (series often up to 65.8 µM), without a hit: top-dose activity change, negative = inhibition, usual class: inhibitors; hit rate 0.35% among 350,000; AID 2517; P27695; recombinant APE1, TAMRA/BHQ-2 abasic DNA cleavage fluorescence;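 note: plate controls were vehicle for no effect and reference inhibitor for full effect; nearly all actives have a fitted effect of over 55% in size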
#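 Substrate: short duplex with […] THF abasic site, 5'-TAMRA and 3'-BHQ-2, 50 nM final. APE1 at 0.75 nM, preincubated 15 min RT with compound. Fluorescence increase from first to third read measured activity.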
# WRN helicase inh: inhibitors of human WRN helicase. WRN helicase unwinding, fluorescent forked duplex, kinetic. Potency, µM (titrated, usually from 114 µM), for the others: top-dose activity change, negative = inhibition, hits mostly inhibitors. hit rate 0.46% among 360,000. AID 651768; note: nearly all actives have a fitted effect of over 55% in size
#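 Enzyme (20 nM final) and test compound sit together 15 min at room temperature before substrate addition. Substrate is a single-forked duplex oligonucleotide (100 nM) labelled with fluorophore and quencher, with 2 mM ATP; helicase unwinding raises red fluorescence, read kinetically.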
# L3MBTL1 inh: L3MBTL1 (human) inhibition | Q9Y468 | AID 485360 | AlphaScreen L3MBTL1–H3K9me1 peptide binding | hit rate 0.66% among 230,000 | Potency, µM (highest dose often 57.1 µM), without a hit: top-dose activity, negative = inhibition, most hits filed as inhibitors; note: nearly all actives have a fitted effect of over 60% in size
# Target sequence (Q9Y468 whole entry, looked up): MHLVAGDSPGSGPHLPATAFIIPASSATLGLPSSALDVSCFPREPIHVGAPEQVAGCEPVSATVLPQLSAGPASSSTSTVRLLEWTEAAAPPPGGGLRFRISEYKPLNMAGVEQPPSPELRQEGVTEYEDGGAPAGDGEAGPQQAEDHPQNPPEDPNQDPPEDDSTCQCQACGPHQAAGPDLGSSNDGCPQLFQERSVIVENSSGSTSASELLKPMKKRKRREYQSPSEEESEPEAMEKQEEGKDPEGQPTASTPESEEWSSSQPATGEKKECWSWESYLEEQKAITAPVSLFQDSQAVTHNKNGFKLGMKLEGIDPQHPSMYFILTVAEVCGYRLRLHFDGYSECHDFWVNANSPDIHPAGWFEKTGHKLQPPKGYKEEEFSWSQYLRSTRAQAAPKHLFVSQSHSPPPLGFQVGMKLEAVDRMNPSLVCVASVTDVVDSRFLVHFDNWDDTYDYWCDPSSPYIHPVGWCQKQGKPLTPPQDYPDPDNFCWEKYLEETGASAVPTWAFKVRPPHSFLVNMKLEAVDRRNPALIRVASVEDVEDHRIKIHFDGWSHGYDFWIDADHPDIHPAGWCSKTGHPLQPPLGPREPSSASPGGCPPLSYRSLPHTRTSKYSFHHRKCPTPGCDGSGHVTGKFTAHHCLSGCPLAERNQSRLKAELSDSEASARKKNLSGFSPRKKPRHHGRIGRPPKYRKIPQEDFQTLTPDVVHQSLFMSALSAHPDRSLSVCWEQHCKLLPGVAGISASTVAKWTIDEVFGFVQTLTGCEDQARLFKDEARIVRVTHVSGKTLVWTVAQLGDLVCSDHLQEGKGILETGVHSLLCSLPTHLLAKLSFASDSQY
#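 L3MBTL1 (50 nM) pre-complexed 30 min with biotinylated H3(1-15)K9me1 peptide (75 nM), then compounds added for 30 min at room temperature; AlphaScreen streptavidin donor/nickel chelate acceptor beads (10 ug/mL final) read after 30 min dark incubation.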
# BLM inh: Bloom syndrome helicase (human) inhibition; Potency, µM (series often up to 56.1 µM), inactives show top-dose activity change, negative = inhibition, most hits filed as inhibitors; hit rate 0.2% among 350,000; recombinant BLM DNA unwinding, fluorescence dequenching;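 note: plate controls were vehicle for no effect and no enzyme for full effect; nearly all actives have a fitted effect of over 35% in size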
# RECQ1 helicase: RECQ1 (human) helicase inhibition; P46063; RECQ1 DNA unwinding, red fluorescence kinetic read; Potency, µM (highest dose often 57.3 µM), for inactives: top-dose activity, negative = inhibition, usual class: inhibitors; hit rate 0.54% among 240,000; AID 2549;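 note: plate controls were vehicle for no effect and no enzyme for full effect; nearly all actives have a fitted effect of over 30% in size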
#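 50 nM RECQ1T1 preincubated 15 min with compound in Tris pH 8.0 buffer with MgCl2, DTT, Tween-20 and 2.5 ug/ml poly(dI-dC); started with 200 nM TAMRA/BHQ-2 forked duplex and 2 mM ATP. Unwinding read as fluorescence (525/598 nm), two reads 2 h apart.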
# FEN1 inh: blocks human flap endonuclease 1 | Recombinant FEN1 flap cleavage, fluorescence, 15 min | Potency, µM (highest dose often 114 µM), for the others: at the top dose activity change, negative = inhibition, actives largely listed as inhibitors | hit rate 0.35% among 390,000 | AID 588795; note: nearly all actives have a fitted effect of over 65% in size
#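 Nuclease activity of 10 nM FEN1 was measured after 15 min of room-temperature exposure to titrated compounds, by adding 50 nM flap substrate and reading plates at 0 and 15 min.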
# Active calls of the source: *; i = inactive; ? = inconclusive; . = no result given; [ ] = dose if it differs, or a comment. Only some compounds are listed: those with a hit (about 1% of all), similar ones and a draw of the others. Calls come from the whole dose curve; as a rule, active = well fitted curve in the direction sought with a large enough effect; inconclusive = small, poorly fitted or top-dose-only effect, or another doubt; inactive = no such curve, though single readings can be large; an effect the other way counts as inactive or inconclusive. Unless noted, % is set by controls: 0 for no effect and ±100 for the full control effect; potency is the fitted concentration of half-maximal effect.
SMILES,APEX1 inh,WRN helicase inh,L3MBTL1 inh,BLM inh,RECQ1 helicase,FEN1 inh
CCc1cccc(N2C(=O)CS(=O)(=O)C23C(=O)N(Cc2ccccc2)c2ccc(C)cc23)c1 (stereo not given),.,.,.,-2.2%,.,9.0%
CCOC(=O)Cc1ccc(Nc2nc3cc(-c4ccccc4C)sc3c(=O)n2C)cc1,.,-1.3%,.,.,.,.
COc1ccc(-c2nc3ccc(C(=O)NCC(OC)OC)cc3nc2-c2ccc(OC)cc2)cc1,12.7%,-21.7%,.,-12.2%,22.4µM*,-17.8%
O=C(O)/C=C/C(=O)Nc1ccc(Oc2ccc(NC(=O)/C=C/C(=O)O)cc2)cc1,?,.,25.1µM*,-24.4%,i,.
O=C(COC(=O)c1ccc(Br)o1)NCCc1ccccc1,-3.3%,7.6%,.,2.1%,-4.0%,-2.8%
CCN(Cc1cccc(S(=O)(=O)O)c1)c1ccc(C(=C2C=CC(=[N+](CC)Cc3cccc(S(=O)(=O)O)c3)C=C2)c2ccc(O)cc2S(=O)(=O)O)cc1,.,.,.,.,.,12.6µM*
O=C(O)C(Cc1ccccc1)N1C(=O)/C(=C/c2ccccc2)SC1=S (stereo not given),-1.8%,1.1%,-28.3%,-0.4%,8.8%,-2.9%
C=CCc1ccccc1OCCSc1nc(-c2ccc(C(C)(C)C)cc2)nc2cc(=O)[nH]n12,.,.,.,-21.2%,.,?
O=C1CCCN1CC1CCCN(Cc2nc(COc3ccccc3)no2)C1 (stereo not given),0.9%,-0.4%,-3.6%,-5.9%,2.2%,-2.3%
COC(=O)C1CCN(C(=O)COC(=O)CNS(=O)(=O)c2ccc(SC)c([N+](=O)[O-])c2)CC1,11.9µM*,-10.3%[11.6 µM],-16.5%,.,.,-10.0%
COCCN1C(=O)/C(=C/c2ccc(N3CCCC3)cc2C)SC1=S,-4.1%,79.4µM*,-24.5%,-7.5%,-10.8%,2.7%
CNc1nc(-c2ccccc2)[n+](-c2ccc(C)cc2)s1,-6.0%,50.1µM*,-4.7%,5.3%,-6.0%,2.8%
CC(=O)c1ccc(-c2ccc(C3C4C=CCCC4(C)C(=O)N3Cc3ccccc3)c(F)c2)cc1 (stereo not given),-4.7%,.,.,-7.7%,i,4.1%
Cc1ccc(-c2cn(-c3cccc(Cl)c3)c(S(=O)(=O)CC(=O)Nc3ccccc3F)n2)cc1,.,.,.,-6.9%,.,11.6%
CC1(C)S[C@@H]2[C@H](NC(=O)C(C(=O)O)c3ccsc3)C(=O)N2[C@H]1C(=O)O (stereo not given in full),-0.2%[21 µM],.,.,.,.,.
O=C1/C(=C\c2ccco2)SC(=S)N1Cc1ccccc1,?,-15.3%,-26.1%,-21.6%,31.6µM*,-4.2%
COCCN(CCOC)Cc1cc(=O)oc2cc(C)c(C)cc12,.,-6.6%,.,.,.,.
O=C1/C(=C\c2ccco2)SC(=S)N1c1ccccc1,22.4µM*,-21.1%,?,-1.3%,8.0%,-4.1%
O=C(O)c1cccc(-n2sc3ccccc3c2=O)c1,-6.9%,-25.5%[11.6 µM],-5.2%,.,.,20µM*
C#Cc1ccc([C@H]2C=C(C(=O)OCC=C)O[C@@H](OCC)[C@@H]2CCCO)cc1,-2.4%,-0.1%,7.3%,-11.4%,22.4µM*,-6.4%
CCOc1ccc(C(=O)N/N=C/c2cc(Cl)ccc2[N+](=O)[O-])cc1,5.3%,-24.6%,0.5%,11.2µM*,-2.0%,-12.4%
CC(=O)Nc1ccc(NC(=O)C(C)OC(=O)/C(C#N)=C/c2ccc(N(C)C)cc2)cc1 (stereo not given),-26.6%,?,-0.7%,.,.,?
COc1cc(/C=C2/C(=O)NN(c3ccc(Cl)c(Cl)c3)C2=O)cc([N+](=O)[O-])c1O,-20.9%,50.1µM*,.,0.3%,.,?
O=C(COc1ccccc1[N+](=O)[O-])N/N=C/c1ccc(O)c([N+](=O)[O-])c1,-6.2%,-12.2%,-23.4%,0.6%,0.1%,-10.9%
CCNc1ccc(Br)cc(C(=O)/C=C/c2ccc(Cl)cc2Cl)c1=O,0.8%,?,17.8µM*,-23.0%,-12.5%,?
SMILES,APEX1 inh,WRN helicase inh,L3MBTL1 inh,BLM inh,RECQ1 helicase,FEN1 inh
C[n+]1ccc(C(c2c[nH]c3ccccc23)c2cc[n+](C)c3ccccc23)c2ccccc21,.,.,.,.,.,17.8µM*
Cc1ccc2c(c1)S/C(=C\c1cccc[n+]1C)N2CCO,?,-3.0%,.,5.0%,.,-22.0%
COc1cc(/C=C2/C(=O)NN(c3ccc(Cl)cc3)C2=O)ccc1OC(=O)c1ccco1,-7.2%,39.8µM*,1.0%,-7.0%,-4.1%,-10.4%
O=C1C=CC(=C(c2ccc(O)cc2)c2ccc(O)cc2)C=C1,-3.2%,2.5%,-1.6%,-3.0%,i,-1.0%
CCCCC(=O)N(C)c1c(CC)nc2c(OCc3ccc(C(F)(F)F)cc3)cccn12,.,-6.0%,.,.,.,.
O=C(NCCc1ccccc1)c1ccc2nc(-c3ccco3)c(-c3ccco3)nc2c1,?,?,.,7.08µM*,?,-14.5%
CCCN1C(=O)/C(=C\C=C2/Sc3ccccc3N2CC)SC1=S,9.1%,.,2.1%,-1.5%,i,.
CN1CCN(c2ncc3nc(CCc4ccccc4)c(=O)n(Cc4ccc(F)cc4)c3n2)CC1,0.5%,.,.,-0.4%,-0.5%,.
CCCCCCc1cc2cc(-c3nnc(-c4ccccc4OC)o3)c(=O)oc2cc1O,?,44.7µM*,.,?,i,44.7µM*
Nc1nc(-c2ccccc2)c(N=Nc2cccc3ccccc23)s1,?,-13.4%,17.8µM*,-14.6%,35.5µM*,-7.6%
CCOC(=O)C1CCN(c2nc(N)c3c(N)nc(SCC(=O)O)cc3c2C#N)CC1,?,44.7µM*,25.1µM*,25.1µM*,?,44.7µM*
Oc1c(Cl)cc(Cl)cc1/C=N/NC(=S)NC1CC2C=CC1C2 (stereo not given),-2.0%,-26.0%,31.6µM*,-15.1%,-10.4%,-20.7%
Cc1ccc(S(=O)(=O)N2CCCCC2C(=O)NCc2ccco2)cc1 (stereo not given),-1.2%,-7.8%,-9.0%,-3.5%,-7.0%,2.5%
N#C/C(=C\c1ccc(/C=C(/C#N)c2nn(CCO)c(N)c2C#N)cc1)c1nn(CCO)c(N)c1C#N,3.5%,56.2µM*,5.0%,-19.6%,0.2%,?
O=C(OCC(=O)N1CCCc2ccccc21)c1ccc(Br)o1,-8.9%,-7.7%,-6.5%,-0.3%,-14.0%,-4.2%
